Experimental findings from PubChem BioAssay AID463193 (University of Pittsburgh Molecular Library Screening Center, 2010) are described below.

About 1,900 (1%) of roughly 190,000 compounds were called active.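 Rule for the calls: active = percentage of spot-positive cells more than 3 SD above its plate mean, without a fluorescence outlier flag or 80% toxicity; inconclusive = no clear call, values can overlap the other calls; inactive = the rest.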 Shown is part of a subset that was picked to be rich in actives.

The nature of this assay: GFP-LC3 puncta formation changes – imaging, high-content, MEF GFP-LC3, primary screen (AID 463193).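 For % cells with GFP-LC3 spots: spot-positive cell cutoff set from DMSO-treated cells.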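 For toxicity: cell loss after 18 h compound exposure.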 The settings on record: autophagy, at 10 µM; % cells with GFP-LC3 spots: stronger effect = higher value; toxicity: measured here: cell loss, nuclei count.
`CCc1nnc(NS(=O)(=O)c2ccc(NS(=O)(=O)c3ccccc3)cc2)s1`: the % cells with GFP-LC3 spots was 1.63% (inactive) and the toxicity came out at 20.8%.

With `CC(Oc1ccc(F)cc1F)C(=O)/C=C/N(C)C` (configuration not stated), the % cells with GFP-LC3 spots was 6.77% (inactive) and the toxicity was 7.51%.

As to `O=C(NC(Nc1nc2ccc([N+](=O)[O-])cc2s1)(C(F)(F)F)C(F)(F)F)c1ccccc1`, the % cells with GFP-LC3 spots was 31.8% (active) and the toxicity came out at 57.9%.

Consider `CCOCCCNC(=O)C(NC(=O)c1ccccc1O)c1ccccc1` (configuration not stated), for which the % cells with GFP-LC3 spots was 5.35% (inactive) and the toxicity turned out to be -34%.

For the compound `COC(=O)c1ccc(NC(=O)c2cc(Cl)ccc2OC)cc1`, the % cells with GFP-LC3 spots is 0.193% (inactive) and the toxicity turned out to be -8.44%.

Consider `O=C(Cn1cc2c(n1)CCCCC2)NCCN1CCOCC1`, for which the % cells with GFP-LC3 spots is 5.99% (inactive) and the toxicity amounted to -2.07%.

Turning to `O=C(Nc1cccc(F)c1)N1C2CCC1CC(O)(c1cccnc1)C2` (configuration not stated), the % cells with GFP-LC3 spots was 1.55% (inactive) and the toxicity is 2.7%.

With `COc1ccc(C(=O)Nc2ccc(F)cc2F)cc1`, the % cells with GFP-LC3 spots was 8.35% (inactive) and the toxicity is 1.69%.

For `CC(Nc1nc(N2CCOCC2)nc2ccccc12)c1ccccc1` (configuration not stated), the % cells with GFP-LC3 spots is 0.846% (inactive) and the toxicity was 11.2%.

In the case of `COc1ccc(C(CC(=O)Nc2ccc(C)cc2)NC(=O)C(F)(F)F)cc1` (configuration not stated), the % cells with GFP-LC3 spots was 6.89% (inactive) and the toxicity worked out at -5.77%.

On to `CCN1CCN(C(c2cccnc2)c2cc(Cl)c3cccnc3c2O)CC1` (configuration not stated), for which the % cells with GFP-LC3 spots is 0.145% (inactive) and the toxicity worked out at 15.1%.

Consider `Cc1ccc(NC2=C(Cl)C(=O)OC2OC(=O)c2ccccc2C)cc1` (configuration not stated), for which the % cells with GFP-LC3 spots is 9.77% (inactive) and the toxicity was determined as 12.9%.

In the case of `Cc1ccc(S(=O)(=O)NCCN2CCOCC2)cc1C`, the % cells with GFP-LC3 spots was 1.8% (inactive) and the toxicity turned out to be 15.4%.

Consider `CCOC(=O)CC(=O)CSc1nc(-c2ccccc2)cc(-c2ccc(Cl)cc2)c1C#N`, for which the % cells with GFP-LC3 spots was 3.63% (inactive) and the toxicity was -4.4%.

For the compound `O=C(Nc1ccccc1C(=O)N1CCOCC1)c1ccc(Cl)cc1`, the % cells with GFP-LC3 spots was 1.74% (inactive) and the toxicity is 11.5%.

Consider `N=c1c2c(-c3ccccc3)c(-c3ccccc3)oc2ncn1Cc1ccco1`, for which the % cells with GFP-LC3 spots was 5.09% (inactive) and the toxicity came out at -0.176%.

With `CCOc1ccccc1N1CCN(C(=O)COc2ccc3c(C)cc(=O)oc3c2)CC1`, the % cells with GFP-LC3 spots is 3.98% (inactive) and the toxicity is 7.33%.

In the case of `O=C(CN(c1ccccc1)S(=O)(=O)c1ccc(Cl)cc1)Nc1ccccc1C(=O)N1CCCC1`, the % cells with GFP-LC3 spots is 9.32% (inactive) and the toxicity came out at 0.638%.

In the case of `O=C(CCn1c(SCC(=O)c2ccccc2)nc2ccccc2c1=O)NCc1ccc(F)cc1`, the % cells with GFP-LC3 spots is 5.36% (inactive) and the toxicity is 4.33%.

Regarding `Cc1ccc(SC(C)C(=O)NCc2ccc(F)cc2)cc1` (configuration not stated), the % cells with GFP-LC3 spots was 0.143% (inactive) and the toxicity came out at -15%.

As to `CN(C)Cc1ccccc1C1(O)c2ccccc2CSc2ccccc21` (configuration not stated), the % cells with GFP-LC3 spots is 12% (active) and the toxicity was determined as -6.62%.

On to `c1ccc(C2c3[nH]c4ccccc4c3CCN2Cc2cccn2-c2cccnc2)nc1` (configuration not stated), for which the % cells with GFP-LC3 spots is 1.12% (inactive) and the toxicity was found to be -2.12%.

For the compound `Cc1occc1C(=O)N1CCCc2ccccc21`, the % cells with GFP-LC3 spots was 12.6% (inactive) and the toxicity was found to be -3.33%.

With `CSc1nc2ccccc2cc1/C=C(\C#N)c1ccc(Cl)cc1Cl`, the % cells with GFP-LC3 spots is 26.9% (active) and the toxicity was 3.92%.

For `CCCCN1C(=O)/C(=C/C=C2/C=Cc3ccccc3N2CC)SC1=S`, the % cells with GFP-LC3 spots was 36.6% (active) and the toxicity was found to be 17.1%.

Turning to `COc1ccc(-n2ncc3c(N4CCCc5ccccc54)ncnc32)cc1`, the % cells with GFP-LC3 spots was 7.91% (inactive) and the toxicity was 7.86%.

In the case of `CN(C)C(=O)c1nc2ccc(Cl)cn2c1CN1CCN(c2ncccn2)CC1`, the % cells with GFP-LC3 spots was 2.1% (inactive) and the toxicity came to -12.9%.

Regarding `CC1=CC(C)(C)Nc2ccc(OC(=O)CN3C(=O)C4CCCCC4C3=O)cc21` (configuration not stated), the % cells with GFP-LC3 spots was 8.28% (inactive) and the toxicity was 24.4%.

As to `CC(Oc1cccc(NC(=O)c2cccs2)c1)C(=O)c1ccccc1` (configuration not stated), the % cells with GFP-LC3 spots is 9.23% (inactive) and the toxicity worked out at 21.1%.

For the compound `CCOc1ccccc1/C=c1\sc2nc(-c3ccco3)nn2c1=O`, the % cells with GFP-LC3 spots was 23.9% (active) and the toxicity is -24.1%.

As to `Cc1cc([N+](=O)[O-])nn1CCCC(=O)Nc1cccnc1Cl`, the % cells with GFP-LC3 spots was 8.6% (inactive) and the toxicity was 1.08%.

In the case of `Cc1ccc(NC(=O)CN2CCCCC2)c2c1CC(C)(C)O2`, the % cells with GFP-LC3 spots was 4.85% (inactive) and the toxicity is -23.6%.

On to `CC(C)NC(=O)NC(=O)CSc1nnc(-c2ccccc2F)n1N`, for which the % cells with GFP-LC3 spots was 4.07% (inactive) and the toxicity was -3.54%.

As to `Cn1c(-c2ccc(F)cc2)cnc1SCC(=O)NNC(=O)Cc1ccccc1`, the % cells with GFP-LC3 spots was 2.62% (inactive) and the toxicity is -10.5%.

Consider `CCCN1CC=C2C(C#N)=C(N)C(C#N)(C#N)C(c3cc(OC)ccc3OC)C2C1` (configuration not stated), for which the % cells with GFP-LC3 spots is 99.7% (active) and the toxicity amounted to 9.7%.

For the compound `Cc1cccc(COc2ccccc2/C=N/Nc2ccc([N+](=O)[O-])cc2)c1`, the % cells with GFP-LC3 spots is 1.93% (inactive) and the toxicity was 8.3%.

As for `OCC1(CCc2ccccc2)CCN(Cc2ccc3nsnc3c2)CC1`, the % cells with GFP-LC3 spots was 0.559% (inactive) and the toxicity was 0.377%.

For the compound `Cc1c(NC(=O)/C=C/C(=O)O)cccc1[N+](=O)[O-]`, the % cells with GFP-LC3 spots is 8.95% (inactive) and the toxicity is -17.9%.

`COC(=O)c1c(C)[nH]c(C)c1-c1ccc([N+](=O)[O-])cc1`: the % cells with GFP-LC3 spots was 18.2% (inactive) and the toxicity was 38.9%.

In the case of `O=C(O)CCC(=O)Nc1nc2ccc([N+](=O)[O-])cc2s1`, the % cells with GFP-LC3 spots was 6.76% (inactive) and the toxicity amounted to 11.6%.

For the compound `Cc1ccc(-n2c(C)cc(/C=N/Nc3ccc([N+](=O)[O-])cn3)c2C)c(C)c1`, the % cells with GFP-LC3 spots was 52% (active) and the toxicity turned out to be -31.7%.
